Hits are enriched below; roughly 18% of the tested compounds scored in any of these assays.
TDP1 cell CPT – qHTS for Inhibitors of human tyrosyl-DNA phosphodiesterase 1 (TDP1): qHTS in cells in presence of CPT; chicken DT40 Tdp1-/-;hTDP1 cells + 20 nM CPT, ATP luminescence, 48 h; Potency, µM (series often up to 46.2 µM), inactives show top-dose activity change, negative = growth inhibition, actives largely listed as inhibitors; 420,000 compounds, 12% hits; AID 686979, 2013; also: potency is read from the fitted curve at half-maximal effect; % is scaled to controls: 0 for no effect and ±100 for the full control effect; nearly all actives have a fitted effect of over 55% in size
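Cell growth measured by CellTiter-Glo luminescence after a minimum 48 h, 37 C compound exposure with 20 nM CPT in Tdp1-knockout DT40 cells stably expressing hTDP1, seeded 400/well; qHTS titration format.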
DT40 TDP1 no CPT – qHTS for Inhibitors of human tyrosyl-DNA phosphodiesterase 1 (TDP1): qHTS in cells in absence of CPT | DT40 Tdp1-/- hTDP1 cells, no CPT, ATP luminescence, 48 h | Potency, µM (highest dose often 46.2 µM), inactives show at the highest dose activity change, negative = growth inhibition, actives largely listed as inhibitors | 420,000 compounds, 15% hits | AID 686978, 2013; also: potency is read from the fitted curve at half-maximal effect; % is scaled to controls: 0 for no effect and ±100 for the full control effect; nearly all actives have a fitted effect of over 55% in size
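Seeded 400 DT40-hTDP1 cells/well (vehicle DMSO, no 20 nM CPT); pinned compounds; ≥48 hr at 37 °C; CellTiter-Glo luminescence as viability measure.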
HepG2 tox – qHTS for Inhibitors of TGF-b: Cytotox Counterscreen | HepG2 CAGA-GFP viability, ATP luminescence, 18 h | Potency, µM (highest dose often 46.1 µM), for the others: at the top dose activity change, negative = cytotoxicity, usual class: cytotoxic | 410,000 compounds, 0.76% hits | AID 588856, 2011; also: potency is read from the fitted curve at half-maximal effect
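CellTiter-Glo luminescence gave cytotoxicity after 18 hours at 37 degrees C. The cells were HepG2 CAGA-GFP in 1% FBS DMEM, stimulated with 500 pg/mL TGF-beta after compound addition. %Activity was normalised to no-cell wells (complete cell-killing) and DMSO (no toxicity), and curves were fitted and classified.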
TGFb SMAD3 inh – qHTS for Inhibitors of TGF-b; 410,000 compounds, 1.2% hits; AID 588855, 2011; HepG2 CAGA-GFP TGF-b/SMAD3 reporter, GFP fluorescence, 18 h; TGF-beta stimulated, 500 pg/mL final; Potency, µM (doses to about 46.1 µM), for the others: at the top dose activity, negative = inhibition, usual class: inhibitors; also: potency is read from the fitted curve at half-maximal effect; % is scaled to controls: 0 for no effect and ±100 for the full control effect; nearly all actives have a fitted effect of over 65% in size
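GFP signal (ex488/em500-530) from TGF-beta-stimulated HEPG2 CAGA-GFP cells, 500 pg/mL final, 18 h at 37 degrees C in DMEM plus 1% FBS, normalized to unstimulated and DMSO-stimulated controls.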
IL-1B inflam inh – qHTS for Inhibitors of Inflammasome Signaling: IL-1-beta AlphaLISA Primary Screen | activity change, % at 57.5 µM | THP-1 LPS/ATP IL-1B secretion, AlphaLISA, 16 h; active compounds read low | 360,000 compounds, 4.7% hits; in the data active = activity change below about -50%; inconclusive = mostly about -30% to -49%; also: % is scaled to controls: 0 for no effect and ±100 for the full control effect
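Secreted IL-1B measured by AlphaLISA bead assay after 16 h compound exposure of THP-1 cells; compounds (final up to 57.5 uM) added 1 h before LPS (250 ng/mL) and ATP (1.25 mM) stimulation; lower signal means less secretion.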
TDP1 inh – qHTS Assay for Inhibitors of Tyrosyl-DNA Phosphodiesterase (TDP1); recombinant TDP1, AlphaScreen DNA substrate cleavage; Potency, µM (doses to about 130 µM), inactives show at the top dose activity change, negative = inhibition, hits mostly inhibitors; Tyrosyl-DNA phosphodiesterase 1 (Homo sapiens), Q9NUW8; AID 485290, 2010; 350,000 compounds, 0.28% hits; also: potency is read from the fitted curve at half-maximal effect; % is scaled to controls: 0 for no effect and ±100 for the full control effect; nearly all actives have a fitted effect of over 40% in size
Target sequence (Q9NUW8 whole entry, looked up): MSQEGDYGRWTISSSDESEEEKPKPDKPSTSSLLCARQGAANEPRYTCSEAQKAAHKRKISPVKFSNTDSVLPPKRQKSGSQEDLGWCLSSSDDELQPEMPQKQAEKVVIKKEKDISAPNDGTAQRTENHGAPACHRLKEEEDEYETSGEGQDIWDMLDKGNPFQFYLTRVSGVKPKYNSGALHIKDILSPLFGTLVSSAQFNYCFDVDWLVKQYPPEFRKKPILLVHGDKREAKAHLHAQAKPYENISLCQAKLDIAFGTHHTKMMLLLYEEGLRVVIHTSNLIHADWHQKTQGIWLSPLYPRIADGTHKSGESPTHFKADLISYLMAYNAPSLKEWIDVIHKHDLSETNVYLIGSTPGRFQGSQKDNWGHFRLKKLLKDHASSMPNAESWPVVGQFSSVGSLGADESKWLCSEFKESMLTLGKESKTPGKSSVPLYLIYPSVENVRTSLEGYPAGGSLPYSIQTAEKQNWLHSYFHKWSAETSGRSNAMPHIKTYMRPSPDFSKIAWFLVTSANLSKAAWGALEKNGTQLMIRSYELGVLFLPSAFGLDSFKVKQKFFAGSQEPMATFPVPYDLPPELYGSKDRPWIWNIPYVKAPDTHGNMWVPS
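Steps: enzyme plus compound, 15 min RT; add biotin/phosphotyrosine-FITC oligonucleotide (15 nM final), react 5 min; add donor/acceptor beads (10 ug/ml final), 10 min; read AlphaScreen. Tdp1 at 1 nM final.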
* marks the source's active call; other numbers are inactive results; ? = inconclusive; / = not tested or not shown; ! = repeats disagree; [ ] = remark or other dose. Unless noted, calls follow the shape of the dose curve; as a rule, active = well fitted curve in the direction sought with a large enough effect; inconclusive = small, poorly fitted or top-dose-only effect, or another doubt; inactive = no such curve, though single readings can be large; an effect the other way counts as inactive or inconclusive.

SMILES | TDP1 cell CPT | DT40 TDP1 no CPT | HepG2 tox | TGFb SMAD3 inh | IL-1B inflam inh | TDP1 inh
CC(=O)Nc1cc(-c2cccc(C(=O)NCCO)c2)cn2c(-c3cccc(C(F)(F)F)c3)cnc12 | 18µM* | 23µM* | -111% | ? | -14 | /
CCOC(=O)c1ccc(-n2c(C)ccc2C)cc1 | -11% | -5% | -1% | 14% | -14 | 7%
CCOc1ccc(NS(=O)(=O)c2ccc3[nH]cc(C(=O)NCc4ccccc4)c(=O)c3c2)cc1 | -27% | ? | -25% | -12% | / | -5%
CCOC(=O)c1c(/N=C/N(C)C)sc(/C=N/Nc2ccccc2)c1-c1ccc(Cl)cc1 | ? | ? | -6% | -30% | -9 | 8%
CCOC(=O)[C@]12CCC=C1N(Cc1ccc(Cl)cc1Cl)C(=O)[C@H](CC(=O)NCc1cccs1)C2 | ? | 21µM* | / | / | -61* | /
CCCCc1nc2ccccc2c(N)c1CCC (tested in a mixture with another compound) | ? | 18µM* | -28% | ? | -97* | -3%
O=C(O)c1cc(-c2cccnc2)nc2ccc(Br)cc12 | ? | 22% | 9% | 2% | 36 | 1%
CCc1ccc2occ(CC(=O)Nc3c(C(=O)c4ccc(C)cc4)oc4ccccc34)c2c1 | -27% | -29% | 1% | -4% | / | 0%
O=C(NN1C(=O)NC2(CCCCC2)C1=O)c1ccc(-c2ccc([N+](=O)[O-])cc2)o1 | 21µM* | 21µM* | 2% | -22% | -7 | 6%
O=C(Nc1cccnc1)c1ccc(-c2cc(Cl)ccc2Cl)o1 | ? | 21µM* | -9% | -2% | -16 | 3%
CCOC(=O)c1ccc(NC(=O)CNNC(=O)COc2ccccc2C)cc1 | -27% | ? | -16% | -8% | -22 | 0%
CCOc1ccc(CC(=O)NC2CC(=O)N(c3cccc(F)c3)C2)cc1 (centres undefined) | 5% | 7% | 5% | 0% | / | 3%
Cc1ccc(/C=C2\CCC3=C2OC(N)=C(C#N)C3c2ccc(C)cc2)cc1 (centres undefined) | 4.6µM* | 6.5µM* | -14% | 68% | -70* | 7%
CCC(=O)c1ccc(OCC(=O)N2CCN(S(=O)(=O)c3ccc(Cl)s3)CC2)cc1 | ? | ? | -23% | ? | 8 | -3%
CC(C)CNC(=S)N(CCN(C)C)Cc1cc2cc3c(cc2[nH]c1=O)OCO3 | ? | 5.2µM* | -8% | 0% | ? | /
CCCCn1cnc2c(Sc3c([N+](=O)[O-])ncn3C)nc(N)nc21 | -12% | ? | -17% | -7% | -95* | /
CCOc1ccc(C2C(C(=O)Nc3ccccc3)=C(C)Nc3nc(-c4ccccc4Cl)nn32)cc1OC (centres undefined) | ? | 18µM* | -17% | -8% | / | /
CCOC(=O)c1cc2c(=O)n3cccc(C)c3nc2n(CC(C)C)c1=NC(=O)c1ccco1 | ? | 21µM* | 15% | -20% | -4 | -3%
Cc1cc(=O)oc2cc(OCC(=O)N3CC(=O)Nc4ccccc43)c(Cl)cc12 | -6% | -6% | 5% | 6% | 10 | -3%
CCN1CCCC1CNC(=O)c1ccc2c(c1)NC(=O)/C(=C\c1ccccc1Cl)S2 (centres undefined) | ? | ? | -96% | ? | ? | /
COc1ccc2[nH]c(=O)c(CN(Cc3cccnc3)C(=S)NCC3CCCO3)cc2c1 (centres undefined) | 18µM* | 21µM* | -2% | -18% | -10 | 0%
Cn1c(=O)c2c(nc(SCC(=O)c3cccs3)n2Cc2ccc(F)cc2)n(C)c1=O | 21µM* | 12µM* | -4% | ? | 9 | 2%
O=C1N/C(=N/N=C/c2ccccc2O)SC1Cc1ccc(F)cc1 (centres undefined) | 0.18µM* | 0.029µM* | -29% | ? | 132 | ?
O=S(=O)(Nc1nc2ccccc2s1)c1cnc(Cl)c(Br)c1 | 23µM* | ? | 2% | ? | 15 | 4%
COc1ccc(N2CCN(C3CCCCC3NS(=O)(=O)c3ccc(Cl)cc3)CC2)cc1 (centres undefined) | ? | ? | -15% | -31% | 100 | 6%
SMILES | TDP1 cell CPT | DT40 TDP1 no CPT | HepG2 tox | TGFb SMAD3 inh | IL-1B inflam inh | TDP1 inh
CC(C)C[C@@H](CN)NC(=O)c1nc[nH]c1C(=O)N[C@@H](CC(C)C)C(=O)CNC[C@H](C)NC(=O)c1nc[nH]c1C(=O)N[C@@H](CC(=O)O)C(=O)O | -12% | -5% | 3% | 0% | 5 | /
Cc1cccc(N(C(=O)c2snc(C(N)=O)c2N)C(C(=O)NC2CCCC2)c2ccc(C)o2)c1 (centres undefined) | 18µM* | 15µM* | -16% | -21% | -18 | -14%
COc1ccc(NC(=O)COc2ccc(/C=N/O)cc2OC)cc1 | ? | 12µM* | 4% | 0% | -16 | 5%
CCOC(=O)C1CCN(c2cc3c(cc2NC(=O)c2ccccc2)n(C)c(=O)n3C)CC1 | 21µM* | 8.2µM* | 0% | 13% | 9 | 4%
COc1cc(C(=S)N2CCN(C(c3ccccc3)c3ccccc3)CC2)cc(OC)c1O | 15µM* | 8.2µM* | -46% | ? | -50* | /
COC(=O)c1ccc(C(NC(=O)OCc2ccccc2)/C(C)=C/[C@@H](C)C(=O)N[C@@H](CO)Cc2ccccc2)cc1 (some centres undefined) | / | / | / | / | / | 7%
Cc1noc(C)c1S(=O)(=O)NC(=O)C1(C)CCN1C(=O)c1ccccc1CCc1ccccc1 (centres undefined) | ? | ? | -32% | 16% | 3 | /
CC1(c2ccccc2)NC(=O)N(CC(=O)NNC(=O)c2cccc(Cl)c2)C1=O (centres undefined) | -29% | ? | 1% | 0% | 0 | 2%
CCSc1ccc([C@@H]2[C@H]3C(=O)N(CC)C(=O)[C@H]3[C@]3(C(=O)OC)CCCCN23)cc1 | ? | 23µM* | -25% | ? | 8 | 0%
Nc1nc(Cl)nc2c1ncn2C1CC(O)C(CO)O1 (centres undefined) | 0.18µM* | ? | -56% | ? | 50 | /
CCOC(=O)C1=CC[C@@H](c2ccco2)N(S(=O)(=O)c2ccc(C)cc2)[C@H]1C(=O)OCC | ? | 18µM* | -20% | -28% | 1 | 1%
N#Cc1ccccc1CSc1nc(N2CCCCC2)nc(N2CCCCC2)n1 | ? | ? | -1% | -6% | 2 | -1%

Screening data deposited in PubChem by National Center for Advancing Translational Sciences (NCATS).
